In the library only some 3.3% were active in any assay of this set; here they are far more common.
UBC9 SUMO inh: SUMOylation inhibition; HTRF SUMOylation assay, SAE1/SAE2 + UBC9, in vitro; inhibition, % at 35 µM; hit rate 0.36% among 290,000; AID 2006; in the data active = inhibition above about 50%, passing the limit was not always enough
HGIII-sPLA2 inh: Blocks human group III sPLA2 activity | QFRET BODIPY PC-A2 liposome hydrolysis, fluorescence | hit rate 0.56% among 370,000 | Q9NZ20 | inhibition, % at 12.2 µM;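 active = inhibition above mean plus 3 SD of compounds lying within the high and low control bounds, cut at about 19% in these data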;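 also: 0% = median of test compound wells and 100% = no enzyme DMSO wells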
Target sequence (Q9NZ20 whole entry, looked up): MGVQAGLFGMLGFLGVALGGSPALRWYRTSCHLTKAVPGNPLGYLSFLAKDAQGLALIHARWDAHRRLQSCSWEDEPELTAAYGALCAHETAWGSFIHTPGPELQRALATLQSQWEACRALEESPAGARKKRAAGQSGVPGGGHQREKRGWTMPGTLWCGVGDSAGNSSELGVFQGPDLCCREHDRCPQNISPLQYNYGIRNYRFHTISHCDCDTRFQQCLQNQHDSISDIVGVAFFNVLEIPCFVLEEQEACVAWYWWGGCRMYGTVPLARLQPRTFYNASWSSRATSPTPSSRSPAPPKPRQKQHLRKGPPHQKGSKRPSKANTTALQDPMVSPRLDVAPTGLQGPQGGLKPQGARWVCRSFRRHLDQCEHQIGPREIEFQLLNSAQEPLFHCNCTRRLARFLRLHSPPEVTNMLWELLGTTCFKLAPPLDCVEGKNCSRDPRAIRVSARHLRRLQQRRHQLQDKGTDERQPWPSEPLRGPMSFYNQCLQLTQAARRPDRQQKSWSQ
UBC13 polyUb: human UBC13 polyubiquitination inhibition. P61088. UBC13 polyubiquitin chain formation, TR-FRET. inhibition, % at 20 µM. hit rate 0.47% among 330,000; in the data active = inhibition above about 45%, passing the limit was not always enough
GRIN3A LBD mod: modulators (binders) of human NR3A ligand-binding domain. NR3A LBD differential scanning fluorimetry, Tm shift; 0% = protein alone, 100% = glycine-bound protein. Tm shift relative to glycine control, % at 25 µM. hit rate 2.5% among 340,000. AID 1259313;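 active = melting temperature shift of at least 10% of the positive control shift, at one fixed dose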
* hit, by the source's call; ? = inconclusive; . = not tested or not shown.

SMILES	UBC9 SUMO inh	HGIII-sPLA2 inh	UBC13 polyUb	GRIN3A LBD mod
Cc1ccc(S(=O)(=O)N2CCOC2CNC(=O)C(=O)NCCN(C)C)cc1 (configuration not stated)	-16	5	9	13*
COc1ccc(Cl)cc1NC(=S)NCCSc1ccc(C)cc1	-20	-5	-6	25*
Cc1ccc(-c2cc(C(=O)Nc3ccc(S(=O)(=O)N4CC(C)OC(C)C4)cc3)[nH]n2)c(O)c1 (configuration not stated)	14	-23	2	30*
COc1cc(OC)cc(-c2c(C#Cc3ccsc3)c3cc(-c4ccc5cc[nH]c5c4)ccc3n2C)c1	.	-4	-21	6
CCOc1cccc(OCCOCCNC(C)(C)C)c1	9	1	6	16*
O=c1oc2c3c4c(cc2s1)CCCN4CCC3	78*	3	-18	2
O=C(NC1CCCC1)C(c1ccc(F)cc1)N(Cc1ccc(F)cc1)C(=O)c1ccn[nH]1 (configuration not stated)	-1	-3	0	17*
CCCCOCCCNC(=O)C[C@H]1C[C@@]2(C(=O)OC)C(=C[C@H](C(C)C)O[C@@H]2C2CC2)N(Cc2ccc3c(c2)OCO3)C1=O	.	-1	.	.
COC(=O)CSc1nnc(CSc2nc(C)cc(C)n2)n1Cc1ccco1	-3	3	5	14*
CC1=NN(c2ccc(C)cc2)C(=O)/C1=C\c1ccc(Br)s1	76*	7	-8	-4
CCCC1CCC2(CC1)CCC2OC(=O)Nc1cccc(Cl)c1 (configuration not stated)	.	-3	.	.
Nc1ncnc2c1ncn2C1OC(COP(=O)(O)O)C(O)C1O (configuration not stated)	.	5	-1	3
Cc1nn(-c2ccccc2)c(Cl)c1/C=N/Nc1ccc(S(=O)(=O)Nc2ccccc2C(=O)O)cc1[N+](=O)[O-]	62*	-25	-71	1
COc1cccc(S(=O)(=O)NCc2ccc(C(=O)Nc3cccc(Cl)c3)cc2)c1	-26	-47	5	15*
Cc1cc(/C=C2/C(=N)N3C(=NC2=O)SN=C3S(C)(=O)=O)c(C)n1-c1ccccc1F	14	-14	-3	-24
COc1ccc(Nc2nc(-c3ccccc3)c3ccccc3n2)cc1	-5	5	-5	1
Cc1ccc(NC(=O)c2ccccc2OCC(=O)c2ccccc2)cc1	-5	-6	-5	10*
CCN(CC)C(=O)CC[C@@H]1CC[C@]2(CCCN(Cc3ccc(Cl)cc3)C2)O1	.	1	.	.
Cn1nccc1C(=O)NC1CCCc2c1cnn2-c1ccc(C(C)(C)C)cc1 (configuration not stated)	-11	-11	9	16*
Cc1ccc(C(=O)COc2ccccc2C(=O)Nc2ccccc2)cc1	6	-4	6	2
CC(=NNC(=O)c1ccncc1)c1ccc2ccccc2c1O	.	20*	.	-9
CCCN(CCC)S(=O)(=O)c1ccc(C(=O)OCCN2C(=O)c3cccc4c(N5CCOCC5)ccc(c34)C2=O)cc1	3	.	1	17*
COc1cc(OC)nc(NC(C)=O)n1	6	4	12	-1
O=C(COC(=O)c1cc(S(=O)(=O)Nc2ccccc2Cl)ccc1O)Nc1nc2ccccc2s1	-1	-28	.	24*
O=C(COC(=O)CCC(=O)c1cccs1)Nc1ccc(S(=O)(=O)N2CCOCC2)cc1	1	-10	5	15*
SMILES	UBC9 SUMO inh	HGIII-sPLA2 inh	UBC13 polyUb	GRIN3A LBD mod
C[C@H]1[C@@H](NC(=O)C2CCOC2)CC[C@@]23CCCN2C(=O)CCC[C@@H]13 (some centres not stated)	.	1	.	.
Cc1ccc2nc(-c3ccc(NC(=O)CSc4ccccc4)cc3)[nH]c2c1	11	-2	-8	29*
COc1ccc(CN(C(=S)Nc2ccccc2)C2CC(=O)N(c3ccc(F)cc3)C2=O)cc1 (configuration not stated)	-8	-10	3	32*
CCCN1CCN(CCCNC(=O)c2cc3c(s2)-c2ccccc2OC3)CC1	39	-10	31	-3
Cc1nn(-c2ccccc2)c2sc(C(=O)NC3CCCCCC3)cc12	.	16	.	.
C#CCOCCOCCOCCNc1nc(N2CCOCC2)nc(N2CCN(C(=O)[C@H](CCCCN)n3cc(CCC(=O)O)nn3)CC2)n1	.	2	.	1
S=c1[nH]nc(-c2cc(-c3ccccc3)n[nH]2)n1/N=C/c1ccc(Cl)c(Cl)c1	.	8	-20	24*
CCCN1CC(=O)N2[C@H](C[C@@]3(n4ccc5ccccc54)c4ccccc4N(S(=O)(=O)c4ccccc4)[C@@H]23)C1=O	.	-8	.	.
COc1ccc(CCNC(=O)C(=O)NCCC2CCCCN2S(=O)(=O)c2ccccc2)cc1 (configuration not stated)	.	11	-12	11*
Cc1ccc(C)c(C(=O)NCCN(C)C)c1	5	1	-1	0
CC1CCN(C(=O)c2ncn3c2c(=O)[nH]c2ccccc23)CC1	.	5	.	.
CN(C)C=Nc1ccc2nc3c(cc2c1)[nH]c1ccccc13	50*	0	?	9
O=C(Nc1cccc2ccccc12)N1CCOCC1	31	6	-8	17*
CC1(c2nnnn2C2CCCCC2)CSCC(=O)N1CCc1ccc(O)cc1 (configuration not stated)	.	-8	.	.
Nc1c(Cl)ncnc1N/N=C/c1ccc(O)cc1	14	2	0	14*
COC(=O)C1CCCN(C(=O)C2CCN(S(=O)(=O)c3ccc([N+](=O)[O-])cc3)CC2)C1 (configuration not stated)	.	3	.	.
COc1ccc(OCC(=O)N/N=C(\C)c2ccc(OC)cc2)cc1	4	7	-12	-2
CCOC(=O)[C@@]12CCC3=C1N(CCC3)C(=O)[C@H](CC(=O)N1CCC(c3ccccc3)CC1)C2	.	3	.	.
CC(C)CC(=O)NC(=S)NNC(=O)c1ccc([N+](=O)[O-])cc1	19	19	-16	1
CCCCCCCCN1C(=O)[C@@H](CC(=O)N2CCN(C(=O)c3ccco3)CC2)C[C@@]2(C(=O)OC)C1=C[C@H](COCc1ccccc1)O[C@@H]2C	.	-10	.	.
O=C(c1cccc(F)c1)N(Cc1ccccn1)CC1CCCO1 (configuration not stated)	.	8	.	.
O=C(CNc1ccc(F)cc1Cl)Nc1cccc(S(=O)(=O)N2CCCCC2)c1	.	-17	6	13*
COc1cc(Cl)c(C)cc1NC(=O)c1ccc(NS(=O)(=O)c2ccc(F)c(F)c2)cc1	26	1	-4	32*
COc1cc2c(c(OC)c1OC)C1(CCCCC1)CC2NS(=O)(=O)C(C)C (configuration not stated)	.	6	.	.
S=C1NC2(CCCCC2)Nc2ccccc21	16	10	?	12*
SMILES	UBC9 SUMO inh	HGIII-sPLA2 inh	UBC13 polyUb	GRIN3A LBD mod
CCOC(=O)CC[C@@H]1CC[C@]2(CCCN(Cc3cccs3)C2)O1	.	1	.	.
Cc1cc2nc3c(=O)[nH]c(=S)[nH]c3nc2cc1NC(=O)C(F)(F)F	60*	-22	-90	5
COC(=O)[C@]12C=CCN1[C@H](c1ccc(Cl)cc1)c1c(c3ccccc3n1S(=O)(=O)c1ccc(C)cc1)C2	.	4	.	.
Cc1ccc(NC(=O)CSc2ncnc3ccccc23)cc1S(=O)(=O)N1CCCCC1	-27	3	29	-11
C=C(C)C1CC=C(C)/C(=N/NC(=O)c2cccs2)C1 (configuration not stated)	7	6	1	0
O=C(Nc1ccc(-c2cn3ccccc3n2)cc1)c1ccc(Cl)cc1	15	7	-3	14*

Source: PubChem BioAssay
